Screening results as filed in PubChem.
Hits are enriched below; roughly 7.3% of the tested compounds scored in any of these assays.
SMN2 splice enh: enhancers of SMN2 splice variant expression. Potency, µM (highest dose often 46.1 µM), actives largely listed as activators. AID 1458. 210,000 tested, 2.8% active. HEK293 SMN2-luciferase splicing reporter, luminescence, 30-36 h; further: nearly all actives have a fitted effect of over 55% in size
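HEK293 cells carry an SMN2 minigene-luciferase reporter in which exon 7 inclusion puts luciferase in frame. Cells were seeded at 2000 cells/well, attached for 10-12 hours, then exposed to compounds for 30-36 hours at 37C before ONE-Glo luminescence.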
Rab9 prom act: activates the Rab9 promoter. Huh7 Rab9 promoter-luciferase reporter, luminescence, 24 h. Potency, µM (titrated, usually from 9.22 µM), usual class: activators. 320,000 tested, 2.8% active. AID 485297; further: nearly all actives have a fitted effect of over 60% in size
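Huh7 reporter line, Rab9 promoter upstream of luciferase. Compound exposure 24 h at 37 °C in reduced-serum medium with 10% FBS. Read-out: luminescence.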
KinaseGlo FLuc: Kinase-Glo luciferase inhibition (counter-screen) | Q27757 | 200,000 tested, 0.28% active | Kinase-Glo luciferase, ATP luminescence, 8 min | Potency, µM (titrated, usually from 38.3 µM), hits mostly inhibitors; further: nearly all actives have a fitted effect of over 60% in size
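Kinase-Glo luciferase light output from ATP and luciferin was measured with 10 uM ATP, within the enzyme's linear range. Buffer: 50 mM imidazole pH 7.2, 50 mM KCl, 7 mM MgCl2, 0.01% Tween 20, 0.05% BSA; luminescence read after 8 min at ambient temperature.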
NPC1 promoter act: activators of NPC1 promoter | Huh7 NPC1 promoter luciferase reporter, 24 h | Potency, µM (series often up to 9.22 µM), hits mostly activators | 320,000 tested, 2.4% active | AID 485313; further: nearly all actives have a fitted effect of over 60% in size
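Quantitative HTS used a cell-based reporter: Huh7 cells stably bearing the NPC1 promoter upstream of luciferase were treated with compounds for 24 h, and promoter activation was read as luminescence.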
FLuc modulator: inhibits or activates purified firefly luciferase, miR-21 counter-screen | P08659 | purified FLuc, Km substrates, luminescence inhibition | Potency, µM (titrated, usually from 57.5 µM), actives largely listed as inhibitors | 360,000 tested, 6.9% active; further: nearly all actives have a fitted effect of over 55% in size
Target sequence (P08659 whole entry, looked up): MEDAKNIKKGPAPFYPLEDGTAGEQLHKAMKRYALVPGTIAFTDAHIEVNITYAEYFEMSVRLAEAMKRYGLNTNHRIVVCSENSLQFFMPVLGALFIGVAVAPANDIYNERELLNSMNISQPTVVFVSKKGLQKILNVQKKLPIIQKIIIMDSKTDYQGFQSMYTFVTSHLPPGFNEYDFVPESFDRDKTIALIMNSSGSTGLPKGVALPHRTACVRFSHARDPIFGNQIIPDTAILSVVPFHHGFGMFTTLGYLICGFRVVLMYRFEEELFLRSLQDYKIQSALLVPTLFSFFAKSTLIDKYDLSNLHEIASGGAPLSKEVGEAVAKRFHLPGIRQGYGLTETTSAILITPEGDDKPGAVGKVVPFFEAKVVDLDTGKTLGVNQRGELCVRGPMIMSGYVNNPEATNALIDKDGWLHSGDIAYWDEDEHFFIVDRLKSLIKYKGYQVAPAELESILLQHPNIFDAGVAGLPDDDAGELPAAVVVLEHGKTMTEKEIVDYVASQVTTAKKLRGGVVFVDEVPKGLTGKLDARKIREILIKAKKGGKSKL
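Purified P. pyralis luciferase (10nM final) with 10uM D-luciferin and 10uM ATP (Km levels) in 50mM Tris acetate pH 7.5, 10mM Mg acetate, 0.01% Tween-20, 0.05% BSA; qHTS 6-point titration, ~60 µM downward; luminescence read.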
Numbers stand for hits; [ ] = another dose, or the depositor's remark. The call rests on the fitted dose curve; in most records, active means well fitted curve in the direction sought with a large enough effect; inconclusive means small, poorly fitted or top-dose-only effect, or another doubt; inactive means no such curve, though single readings can be large; an effect the other way counts as inactive or inconclusive.

How did CCc1ccc(Nc2nnc(SCC(=O)NC(=O)CN3CCCC3=O)s2)cc1 do in these assays?
Rab9 prom act: inactive; NPC1 promoter act: inactive; FLuc modulator: 3µM

Results for CCN(C(=O)c1cn(-c2ccc(OC)cc2)c(=O)c2ccccc12)c1cccc(Cl)c1 ?
FLuc modulator: inactive

Results for CC(C)c1nn2c(N)c(/C=C3\C=Nc4ccccc43)c(=O)nc2s1 ?
Rab9 prom act: inactive; NPC1 promoter act: inactive; FLuc modulator: inconclusive

Results for Cc1ccc2oc(-c3ccc(C)c(NC(=S)NC(=O)c4cccs4)c3)nc2c1 ?
SMN2 splice enh: inconclusive; Rab9 prom act: inactive; KinaseGlo FLuc: inactive; NPC1 promoter act: inactive; FLuc modulator: 6.01µM

Results for CC(C)COc1ccc(C(=O)Nc2cc(-c3ccccc3)no2)cc1 ?
SMN2 splice enh: inactive

How did CC(=O)c1cccc(NC(=O)CCc2nc3cccnc3n2Cc2cccs2)c1 do in these assays?
SMN2 splice enh: inactive; FLuc modulator: inactive

How did Cc1cc(NC(=O)c2ccc(Cl)cc2)c(C)cc1O do in these assays?
Rab9 prom act: inactive; KinaseGlo FLuc: inactive; NPC1 promoter act: inactive; FLuc modulator: 24µM

What do the screens show for `COc1ccc(/C=C/C(=O)OCC(=O)Nc2ccc(Cl)c(S(=O)(=O)N(C)C)c2)cc1OC`?
SMN2 splice enh: inactive; Rab9 prom act: inactive; KinaseGlo FLuc: inactive; NPC1 promoter act: inactive; FLuc modulator: 24µM

What do the screens show for `Cn1c2ccccc2c2nnc(SCC(=O)Nc3cccc(O)c3)nc21`?
Rab9 prom act: inactive; NPC1 promoter act: inactive; FLuc modulator: 6.7µM

Results for CCCCC(=O)Nc1cccc(NC(=O)CC)c1 ?
SMN2 splice enh: inactive; Rab9 prom act: inactive; KinaseGlo FLuc: inactive; NPC1 promoter act: inactive; FLuc modulator: inactive[2.3 µM]

What do the screens show for `Cc1cc(C(=O)COC(=O)c2ccc(F)cc2F)c(C)n1C1CC1`?
Rab9 prom act: 2.8µM; NPC1 promoter act: 2.5µM; FLuc modulator: 0.38µM

Results for Cc1ccc(C(=O)Nc2cc(Cl)ccc2OC(=O)c2ccc(C)cc2)cc1 ?
SMN2 splice enh: 14µM; Rab9 prom act: 4µM; KinaseGlo FLuc: inactive; NPC1 promoter act: inconclusive; FLuc modulator: 21µM

How did Cc1cc(O)c(C(C)(C)C)cc1Sc1cc(C(C)(C)C)c(O)cc1C do in these assays?
SMN2 splice enh: inactive

Results for Nc1ccc2nc(-c3ccc(O)cc3)sc2c1 ?
SMN2 splice enh: 1.41µM; FLuc modulator: 0.301µM

Results for COc1cc(O)c2c(=O)cc(-c3ccccc3)oc2c1 ?
Rab9 prom act: inactive; KinaseGlo FLuc: inactive; NPC1 promoter act: inconclusive; FLuc modulator: inconclusive

How did CCN(CC)c1ccc(/C=C2\C(=N)N3N=C(CC(=O)N4CCOCC4)SC3=NC2=O)cc1 do in these assays?
Rab9 prom act: inactive; NPC1 promoter act: inactive; FLuc modulator: 26.9µM

What do the screens show for `N#CCCN1CCCc2cc(N=Nc3ccc(C(F)(F)F)cc3)ccc21`?
Rab9 prom act: inconclusive; NPC1 promoter act: inconclusive; FLuc modulator: 13µM

Results for Cc1ccn2cc(C34CC5CC(CC(C5)C3)C4)nc2c1 ?
SMN2 splice enh: inactive; Rab9 prom act: inactive; KinaseGlo FLuc: inactive; NPC1 promoter act: inactive; FLuc modulator: 6.7µM

What do the screens show for `Cc1cccc(C(=O)O/N=C(\N)c2ccc(Cl)cc2)c1`?
Rab9 prom act: 1.8µM; NPC1 promoter act: 0.4µM; FLuc modulator: 1.9µM

How did CCN(CC)CCCNC(=O)c1cc(-c2ccc(Cl)cc2)on1 do in these assays?
SMN2 splice enh: inactive; Rab9 prom act: inactive; KinaseGlo FLuc: inactive; NPC1 promoter act: inactive; FLuc modulator: inactive

What do the screens show for `Cc1cccc(NC(=S)NCc2ccccn2)c1`?
SMN2 splice enh: inactive; Rab9 prom act: inactive; KinaseGlo FLuc: inactive; NPC1 promoter act: inactive; FLuc modulator: inactive

How did Cc1cc(C)c(OCC(=O)Nc2cccc(O)c2)cc1C do in these assays?
SMN2 splice enh: inactive; Rab9 prom act: inconclusive; KinaseGlo FLuc: inactive; NPC1 promoter act: inactive; FLuc modulator: 1.5µM

What do the screens show for `COc1ccc2nc(/N=C/c3c(C)[nH]n(-c4ccc(C)cc4C)c3=O)sc2c1`?
SMN2 splice enh: inactive; Rab9 prom act: inactive; KinaseGlo FLuc: inactive; NPC1 promoter act: inactive; FLuc modulator: 27µM

How did NS(=O)(=O)c1ccc(N/C=C\C(=O)c2ccc(F)cc2)cc1 do in these assays?
SMN2 splice enh: 13µM; Rab9 prom act: 3.5µM; KinaseGlo FLuc: inactive; NPC1 promoter act: 4µM; FLuc modulator: 15µM

Results for O=C(Nc1nccs1)c1ccc(COc2c(F)c(F)cc(F)c2F)o1 ?
Rab9 prom act: inactive; NPC1 promoter act: inactive; FLuc modulator: inactive

Results for COc1ccc(N(C)S(=O)(=O)c2cccc(C(=O)OC(C(=O)Nc3cc(C)cc(C)c3)c3ccccc3)c2)cc1 (stereo unspecified) ?
SMN2 splice enh: 16µM; Rab9 prom act: inactive; KinaseGlo FLuc: inactive; NPC1 promoter act: inactive; FLuc modulator: inactive

Results for C/C=C\C[C@@H](C)[C@@H](O)[C@H]1C(=O)N[C@@H](CC)C(=O)N(C)CC(=O)N(C)[C@@H](CC(C)C)C(=O)N[C@@H](C(C)C)C(=O)N(C)[C@@H](CC(C)C)C(=O)N[C@@H](C)C(=O)N[C@H](C)C(=O)N(C)[C@@H](CC(C)C)C(=O)N(C)[C@@H](CC(C)C)C(=O)N(C)[C@@H](C(C)C)C(=O)N1C ?
KinaseGlo FLuc: inactive

Results for CCc1ccc(NC(=O)CSC2=Nc3ccccc3C3=NC(CCC(=O)NCCc4ccccc4)C(=O)N23)cc1 (stereo unspecified) ?
FLuc modulator: inactive

What do the screens show for `Cc1ccccc1NC(=O)c1sc2nc3c(c(-c4ccco4)c2c1N)CCCC3`?
SMN2 splice enh: inactive; Rab9 prom act: inactive; KinaseGlo FLuc: inactive; NPC1 promoter act: inactive; FLuc modulator: inactive

Results for COc1ccc2[nH]c(C(=O)N/N=C/c3ccc(OC)c(O)c3)cc2c1 ?
Rab9 prom act: inactive; NPC1 promoter act: inactive; FLuc modulator: 5.36µM

Results for COc1ccc2c(c1)OC(=O)CC2c1ccc2c(c1)OCO2 (stereo unspecified) ?
KinaseGlo FLuc: inactive

What do the screens show for `C=CCNc1ncnc2c1cnn2-c1cccc(C)c1`?
SMN2 splice enh: 11µM; Rab9 prom act: 1.4µM; KinaseGlo FLuc: inactive; NPC1 promoter act: 2.5µM; FLuc modulator: 4.8µM

What do the screens show for `Cc1cccn2c(=O)cc(COc3ccc(NC(=O)COc4ccc(F)cc4)cc3)nc12`?
FLuc modulator: inactive

What do the screens show for `Cc1cc(C)n(CCN(C)Cc2nc(Cc3ccccc3F)no2)n1`?
Rab9 prom act: inconclusive; KinaseGlo FLuc: inactive; NPC1 promoter act: inconclusive; FLuc modulator: 4.78µM

What do the screens show for `CCn1ccc2cc(S(=O)(=O)N3CCC(C(=O)NCCc4ccc(C)cc4)CC3)ccc21`?
FLuc modulator: inactive

Results for Cc1c(NC(=O)CSc2nnc3c4ccccc4n(CCc4ccccc4)c3n2)c(=O)n(-c2ccccc2)n1C ?
SMN2 splice enh: 3.2µM; Rab9 prom act: inactive; KinaseGlo FLuc: inactive; NPC1 promoter act: inactive; FLuc modulator: inactive

What do the screens show for `NC(=O)c1c(NC(=O)c2cc(-c3ccc(F)cc3)on2)sc2c1CCCC2`?
SMN2 splice enh: inactive; FLuc modulator: inactive

Results for O=C(Nc1ccc(Cl)c(S(=O)(=O)N2CCOCC2)c1)c1ccc(Cl)nc1 ?
Rab9 prom act: inactive; NPC1 promoter act: inactive; FLuc modulator: inactive

How did CC(C)CCN1C(=O)N(c2ccccc2)C(=O)C1CC(=O)Nc1ccc(Cl)cc1 (stereo unspecified) do in these assays?
FLuc modulator: inactive

What do the screens show for `CCOC(=O)c1oc2ccccc2c1NC(=O)CN1CCN(C)CC1`?
SMN2 splice enh: inactive; Rab9 prom act: inactive; KinaseGlo FLuc: inactive; NPC1 promoter act: inactive; FLuc modulator: inactive
